Screening results as filed in PubChem.
Pf Dd2 inh – qHTS Primary assay for Inhibitors of Plasmodium falciparum Dd2 growth in vitro. P. falciparum Dd2 growth, SYBR Green, 72 h. Potency, µM (series often up to 28.9 µM), inactives show at the top dose activity, negative = inhibition, most hits filed as inhibitors. 120,000 compounds, 4.3% hits. AID 1347417, 2020; active = well fitted inhibition curve with a large enough effect;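 note: plate controls were DMSO vehicle for no effect and reference drug for full effect; nearly all actives have a fitted effect of over 65% in size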
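Readout: SYBR Green fluorescence, 485 nm excitation, 535 nm emission, after ~16 h lysis at 37C. Before that, Dd2-infected red cells (2.5% hematocrit) grew 72 h with compound, 29 uM top final concentration.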
Numbers without * were called inactive; [ ] = another dose, or the depositor's remark. The sample as a whole holds a higher share of hits than the screen did. Potency is the fitted concentration of half-maximal effect.

Screening Cc1nc(C)c(CN2CCOC[C@H](Oc3cnccn3)C2)s1 returned Pf Dd2 inh 2.5%[44.1 µM].
`Cc1ccc(C)c(OCC(=O)N[C@H]2CCOC[C@H]2C2CCOCC2)c1C` gave Pf Dd2 inh -0.2%.
`Cc1ccc(CNC(=O)c2ccc3c(c2)CN(Cc2ccc(N(C)C)cc2)CCO3)cc1` gave Pf Dd2 inh -27.8%.
CCC[C@@H]1CN(c2nc(SC)ncc2C(=O)OCC)C[C@H]1N(C)C was read as Pf Dd2 inh 12.6µM*.
`CCOc1ccc(OCC)c(NC(=O)C2CCCN(S(=O)(=O)c3cc(Br)cc4c3N(C(=O)CC)CC4)C2)c1` (stereo not given) gave Pf Dd2 inh 7.94µM*.
CCN(CC)C(=O)c1sc2c(c1C)c(=O)n(-c1ccccc1)c(=O)n2Cc1c(C)cc(C)cc1C was read as Pf Dd2 inh 10µM*.
For O=C(NC1CCCC1)c1ccc2c(c1)N(Cc1ccc(C(F)(F)F)cc1)C(=O)c1ccccc1S2 the results were Pf Dd2 inh 12.6µM*.
Screening CN(c1ccccc1)c1cc(=O)c2ccnc(N3CCOCC3)c2o1 returned Pf Dd2 inh -10.6%[44.1 µM].
For CCN(Cc1noc(C2CCC2)n1)C(=O)c1cc(C(C)C)n2ncnc2n1 the results were Pf Dd2 inh -1.6%.
CC1Oc2ccc(NC(=O)Cc3ccccc3)cc2CN(Cc2ccc(Cl)cc2)C1=O (stereo not given) was read as Pf Dd2 inh inactive.
Screening CCNC(=O)NC[C@@H]1C=C(C)[C@H](CC(=O)N2CCN(C(C)=O)CC2)C[C@H]1C(C)C returned Pf Dd2 inh -19.0%[44.1 µM].
For COc1ccc(CC(=O)N2Cc3ccccc3CC23CCCN(C(=O)CCCN)C3)cc1 (stereo not given) the results were Pf Dd2 inh 14.1%.
O=C(N1CCCC1)N1CCN(c2cc(Cl)ncn2)C(=O)C1 was read as Pf Dd2 inh -5.7%.
`Cc1nn(-c2ccccc2)c(C)c1[C@@H]1C=C[C@@H](NC(=O)CCCC(=O)O)C1` gave Pf Dd2 inh -1.0%[44.1 µM].
Screening CCO[C@H]1CN(C(=O)CCc2ccc(-c3ccc(Cl)cc3)[nH]2)C[C@@H]1O returned Pf Dd2 inh -19.7%.
For CCn1cc(C(=O)N2CCN(c3cc(C)ccc3C)CC2)c(=O)c2cc(S(=O)(=O)N3CCCCC3)ccc21 the results were Pf Dd2 inh 12.1%.
`Cc1nn(-c2ccc(C(F)(F)F)cc2)c(C)c1[C@@H]1C=C[C@@H](NS(=O)(=O)c2ccccc2)C1` gave Pf Dd2 inh inactive.
`CNC(=O)CSc1cn(CC(=O)N2CCCCCC2)c2ccccc12` gave Pf Dd2 inh -24.5%.
For CC1CCN(C(=O)Cn2cc(SCC(=O)NCc3ccccc3)c3ccccc32)CC1 the results were Pf Dd2 inh -11.9%.
`COC(=O)[C@@H]1Cc2c([nH]c3ccccc23)[C@H]2C[C@H](N3CCCCC3)C[C@@H](c3ccccc3F)N21` gave Pf Dd2 inh 1.41µM*.
COc1ccc(C(=O)NC2CCN(c3cnn(C)c(=O)c3)CC2)c(OC)c1 was read as Pf Dd2 inh -18.7%.
`CC(C)c1ccc(CC(=O)N2CCCc3ncc(C(=O)N(C)c4ccccc4)cc32)cc1` gave Pf Dd2 inh inactive.
COc1ccccc1-c1ccnc(N[C@H]2CO[C@H]3[C@@H]2OC[C@@H]3NC(=O)c2ccccc2)n1 was read as Pf Dd2 inh -23.1%[44.1 µM].
CC(C)OCCCNC(=O)C1N(C(C)C)C(=O)C12CCCC2 (stereo not given) was read as Pf Dd2 inh 32.9%.
For COc1ccc(C(=O)NC[C@@H]2C=C(C)[C@H](CC(=O)O)C[C@H]2C(C)C)cc1 the results were Pf Dd2 inh -5.3%[44.1 µM].
Screening COC[C@H]1CCCN1Cc1nc(C2(O)CCN(CCC(C)C)CC2)cs1 returned Pf Dd2 inh -11.2%[44.1 µM].
`CCn1cnnc1CC1CCN(S(=O)(=O)c2ccccc2C)CC1` gave Pf Dd2 inh -18.5%.
CCOC(=O)c1c(C)oc2nc(C)nc(NCCc3ccc(OCC)cc3)c12 was read as Pf Dd2 inh inactive[5.79 µM].
Screening CC(=O)N1CCN(c2nc3c(s2)CC(C(=O)NCC2CCCCC2)CC3)CC1 (stereo not given) returned Pf Dd2 inh inactive.
For Cc1ccc([S+](=O)([O-])N2CCCC(c3nn(-c4ccccc4)c(=O)[nH]3)C2)cc1 (stereo not given) the results were Pf Dd2 inh inactive.
For Cn1cnc(C(=O)N2CCC(N3C(=O)C(OCC4CC4)C34CCOCC4)CC2)c1 (stereo not given) the results were Pf Dd2 inh 0.5%.
O=C(c1ccc(CN2C(=O)NC3(CCS(=O)(=O)CC3)C2=O)cc1)N1CCCCCC1 was read as Pf Dd2 inh -7.6%.
Screening Cc1cn2nc(C(=O)NC3CCCC3)cc2c(N2CCCC2)n1 returned Pf Dd2 inh inactive.
`C=CCNC(=O)C(NC(=O)c1ccc(OC)cc1)C1CCN(C(=O)c2cccc(F)c2)CC1` (stereo not given) gave Pf Dd2 inh inactive.
For COc1ccc(S(=O)(=O)NC[C@H]2COCc3nc4cc(C)ccc4n32)cc1 the results were Pf Dd2 inh -7.1%[44.1 µM].
Cc1ccc(NC2CCCN(C(=O)CN3CC(=O)NC3=O)C2)cc1C (stereo not given) was read as Pf Dd2 inh 9.5%.
CNC(=O)C1(N2CCC[C@H]2C(=O)N2CCC[C@@H]2COC)CCCCC1 was read as Pf Dd2 inh -24.6%[44.1 µM].
`CC(C)(C)OC(=O)N1CC(Nc2ccc(O)cc2)C1` gave Pf Dd2 inh 11.2µM*.
CC(Cc1ccncc1)Nc1nccc(-c2cnn(-c3ccccc3)c2)n1 (stereo not given) was read as Pf Dd2 inh 8.91µM*.
Cc1ccccc1Nc1sc(C(=O)c2ccc3c(c2)OCO3)c(N)c1S(=O)(=O)c1ccccc1 was read as Pf Dd2 inh -17.5%.
Screening COc1ccc(C2(C(=O)N3CCCC(CN4CCCC4)CC3)CC2)cc1 (stereo not given) returned Pf Dd2 inh 3.16µM*.
Screening CCCN1CCC2(CCN(C(=O)COC)CC2)Oc2ccccc21 returned Pf Dd2 inh -18.1%[44.1 µM].
`C=Cc1ccc(Cn2c(=O)n(CC3CCC(C(=O)NC(C)C)CC3)c(=O)c3sccc32)cc1` (stereo not given) gave Pf Dd2 inh 11.2µM*.
`CCCC(=O)N1CCc2cc(OC)c(OC)cc2C1COc1ccc(C(=O)OC)cc1` (stereo not given) gave Pf Dd2 inh 10µM*.
CCOc1cccc(-c2noc(-c3nnn4c3COC(c3ccc(C)cc3C)C4)n2)c1 (stereo not given) was read as Pf Dd2 inh inactive.
For Cc1ccc(Cl)cc1Nc1nn2c(=O)c3ccc(C(=O)Nc4ccc(F)cc4)cc3nc2s1 the results were Pf Dd2 inh -5.1%.
CC1=C[C@@H](CNC(=O)NC(C)C)[C@H](C(C)C)C[C@H]1CC(=O)NCc1ccccn1 was read as Pf Dd2 inh -21.9%[44.1 µM].
Screening N#CC1=C(N)N(c2cccc(Cl)c2)C2=C(C(=O)CCC2)C1c1cc(CN2CCOCC2)cs1 (stereo not given) returned Pf Dd2 inh 10µM*.
Screening Cc1cc(-n2nnnc2N2CCN(C(=O)Nc3ccc(C)c(F)c3)CC2)ccc1F returned Pf Dd2 inh 5.01µM*.
For O=C(NCC1CC1)c1cn(C2CN(C(=O)Nc3ccccc3F)C2)nn1 the results were Pf Dd2 inh 22.4%.
For COCCOc1ccc2c(n1)CCN(C(=O)Cc1cccc(OC)c1)C2 the results were Pf Dd2 inh -23.5%.
`Cc1ccc(CNC(=O)C2N(C(C)C)C(=O)C23CCCC3)o1` (stereo not given) gave Pf Dd2 inh 5.6%.
Cc1ccc(S(=O)(=O)NC[C@H]2OC[C@@H](NCc3cccc(C#N)c3)[C@@H]2O)cc1 was read as Pf Dd2 inh -20.2%[44.1 µM].
Screening CCn1nccc1C(=O)N1C[C@@H](Oc2ccccc2)C[C@@H]1C(=O)N1CCOCC1 returned Pf Dd2 inh 1.8%.
COc1cccc(N2C(=O)NC(=NC3CCCCC3)C23CCN(C(C)=O)C3)c1 (stereo not given) was read as Pf Dd2 inh 15.7%.
